This is a sample that favours compounds with a hit; in the whole collection about 1.3% have one here.
NPR2 activator – GC-B (human) receptor activation | P20594 | HEK293-GC-B cells, CNP EC30, cGMP TR-FRET; 0% at EC30 CNP, 100% saturating CNP | activation, % at 10 µM | 370,000 tested, 0.11% active | AID 1920062;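 active means activation at 10 µM reaching about 35% in either raw or pattern-adjusted values, limit read from the data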
HIF act – HIF pathway transcriptional activation | 300,000 tested, 0.32% active | activation, % at 7.5 µM (by protocol) | U2OS HRE-luciferase reporter, luminescence; normalized: DMSO 0%, desferrioxamine 100% | AID 1910;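 active means mean activation of at least 10% of the iron chelator positive control signal, with at least half of replicates also reaching 10%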
KLK7 zymogen act – proKLK7 (human) activation, primary screen | AID 652039 | purified proKLK7, EDANS-DABCYL substrate fluorescence; 100% is mature enzyme control, 0% vehicle | P49862 | activation, % at 7 µM | 370,000 tested, 0.9% active;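 active means activation above the mean of all tested compounds plus 3 SD, computed per campaign excluding outliers beyond control limits, cut at about 13% in these data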
GC-A act – GC-A (human) enzyme activation | P16066 | HEK293 GC-A cells, cGMP TR-FRET, EC30 ANP; 0% at EC30 ANP, 100% saturating ANP | activation, % at 10 µM | 370,000 tested, 0.14% active; in the data active means activation above about 40%
Target sequence (P16066 whole entry, looked up): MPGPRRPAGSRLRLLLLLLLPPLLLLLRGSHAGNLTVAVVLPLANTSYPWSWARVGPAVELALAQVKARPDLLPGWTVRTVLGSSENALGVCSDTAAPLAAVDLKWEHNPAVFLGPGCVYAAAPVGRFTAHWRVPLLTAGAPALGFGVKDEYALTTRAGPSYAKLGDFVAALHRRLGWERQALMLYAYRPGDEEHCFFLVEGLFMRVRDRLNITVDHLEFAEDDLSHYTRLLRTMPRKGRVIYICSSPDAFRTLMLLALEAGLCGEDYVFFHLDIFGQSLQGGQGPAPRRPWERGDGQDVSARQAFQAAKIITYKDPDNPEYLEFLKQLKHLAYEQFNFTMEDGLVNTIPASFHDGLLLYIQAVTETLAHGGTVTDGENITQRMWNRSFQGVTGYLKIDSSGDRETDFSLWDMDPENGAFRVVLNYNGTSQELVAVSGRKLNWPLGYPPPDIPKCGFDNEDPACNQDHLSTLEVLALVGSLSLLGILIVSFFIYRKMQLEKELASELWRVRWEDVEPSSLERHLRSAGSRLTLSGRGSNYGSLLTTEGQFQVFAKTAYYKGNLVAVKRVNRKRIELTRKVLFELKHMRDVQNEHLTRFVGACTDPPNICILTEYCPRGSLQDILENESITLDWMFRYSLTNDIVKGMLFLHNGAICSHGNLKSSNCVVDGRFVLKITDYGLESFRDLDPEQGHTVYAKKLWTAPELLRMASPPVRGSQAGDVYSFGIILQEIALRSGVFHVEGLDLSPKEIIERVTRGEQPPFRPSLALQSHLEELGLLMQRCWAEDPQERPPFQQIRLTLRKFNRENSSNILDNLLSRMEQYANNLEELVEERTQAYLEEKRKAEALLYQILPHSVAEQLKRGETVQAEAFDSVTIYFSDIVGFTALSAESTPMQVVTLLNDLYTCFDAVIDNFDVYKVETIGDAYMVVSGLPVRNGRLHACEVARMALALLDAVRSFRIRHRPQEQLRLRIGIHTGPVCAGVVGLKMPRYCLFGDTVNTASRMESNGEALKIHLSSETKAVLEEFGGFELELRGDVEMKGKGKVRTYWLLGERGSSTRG
KLK7 act conf – proKLK7 activation, confirmation | AID 686949 | shares compounds with KLK7 zymogen act | activation, % at 7 µM | purified proKLK7, EDANS-DABCYL substrate fluorescence; scaled: vehicle 0, mature enzyme 100 | 3,200 tested, 68% active;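 active means activation, as change over the incubation, above the mean of all tested compounds plus 3 SD, cut at about 13% in these data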
EDANS interfere – fluorescence interference counter-screen for KLK7 activators. EDANS-DABCYL substrate fluorescence interference, no enzyme, 4 h; solvent 0%, active enzyme control 100%. activation, % at 7 µM. shares compounds with KLK7 zymogen act. 3,200 tested, 80% active;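 active means activation above the all-compound mean plus 3 SD, ignoring values outside control-based bounds, cut at about 4.8% in these data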;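 further: value is the 4 h activation minus the activation read at time zero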
EDANS interf – EDANS fluorescence interference in dose response, no enzyme | shares compounds with KLK7 zymogen act | EDANS-DABCYL peptide fluorescence interference | EC50, µM | 250 tested, 20% active | AID 720493;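 active means compounds that raise the fluorescence signal in this interference counterscreen, with EC50 at or below 10 µM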;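 further: intact quenched peptide substrate alone read at 355 nm excitation and 520 nm emission; signal is fluorescence gain from T0 to T4 after four hours at room temperature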
* = called active by the depositor.

Cc1ccc(-c2cn3cccnc3n2)cc1 was read as NPR2 activator 4, HIF act 3, KLK7 zymogen act 85*, GC-A act -1, KLK7 act conf 64* and EDANS interfere 69*.
For COc1ccc(-c2ccc3nnc(SCC(=O)NCC4CCCO4)n3n2)cc1 (stereo not given) the results were NPR2 activator -9, HIF act 0, KLK7 zymogen act 22*, GC-A act 3, KLK7 act conf 31*, EDANS interfere 18* and EDANS interf >70.
`COc1cccc2sc3cc(NCc4ccc(C)o4)ccc3c(=O)c12` gave NPR2 activator -4, KLK7 zymogen act 43*, GC-A act 3, KLK7 act conf 38* and EDANS interfere 39*.
For CCOC(=O)N1CCC(N2C(=O)c3ccccc3C2Nc2ccc3c(C)cc(=O)oc3c2)CC1 (stereo not given) the results were NPR2 activator -1, HIF act -1, KLK7 zymogen act 36*, GC-A act -7, KLK7 act conf -142 and EDANS interfere -142.
CCN(CC)C(=O)[C@H]1C[C@H](CC(=O)NCCCN(C)C)C(=O)N2CCc3c([nH]c4cc(-c5ccco5)ccc34)[C@]12C was read as NPR2 activator -4, KLK7 zymogen act 90*, GC-A act 1, KLK7 act conf 73* and EDANS interfere 84*.
Screening CCOc1ccc(-c2cc(C(=O)N3CCCC3)c3ccccc3n2)cc1 returned HIF act 2.
`COc1ccc(CN2C(NC(=O)OCc3ccccc3)=NC3=CC(C)(C)n4c(=O)n(-c5ccccc5)c(=O)n4C32)c(OC)c1` (stereo not given) gave NPR2 activator 12, KLK7 zymogen act -1 and GC-A act 2.
For O=C(NCC(c1ccccc1)c1ccccc1)[C@H](Cc1ccccc1)NC1(C(=O)NC2CCCCC2)CCCCCC1 the results were NPR2 activator -3 and GC-A act -2.
`C=CCN1C(=O)[C@@H](CC(=O)NCCCOC)[C@]2(C(=O)OCC)CCCCC/C=C/12` gave NPR2 activator -4, KLK7 zymogen act 1 and GC-A act 0.
Screening CC(C)NC(=O)c1cc2c(=O)n3ccccc3nc2s1 returned NPR2 activator -2, HIF act -1, KLK7 zymogen act 76*, GC-A act 10, KLK7 act conf 75* and EDANS interfere 81*.
For COc1ccc(OC)c(CN2CCN(Cc3cc(=O)oc4cc(O)ccc34)CC2)c1 the results were NPR2 activator -1, HIF act -2, KLK7 zymogen act 59*, GC-A act -3, KLK7 act conf 76* and EDANS interfere 75*.
`CNc1cc(-c2cccc(OC)c2F)nc2ccnn12` gave NPR2 activator 7, KLK7 zymogen act 38*, GC-A act 10, KLK7 act conf 28* and EDANS interfere 27*.
`COc1cc2c(C#N)c(N3CCN(C)CC3)nc(N)c2c(N)n1` gave NPR2 activator -9, HIF act 1, KLK7 zymogen act 65*, GC-A act 0, KLK7 act conf 48* and EDANS interfere 61*.
`Cc1cc2oc(=O)cc(CN3CCCC3)c2cc1Cl` gave NPR2 activator 1, KLK7 zymogen act -2 and GC-A act -3.
`CC(C)N(C(=O)[C@H]1C[C@H](CC(=O)NCCCN(C)C)C(=O)N2CCc3c([nH]c4cc(-c5ccco5)ccc34)[C@]12C)C(C)C` gave NPR2 activator -8, KLK7 zymogen act 103*, GC-A act -9, KLK7 act conf 73* and EDANS interfere 88*.
Cc1ccc(-c2cc(C(=O)NCCCn3ccnc3)c3ccccc3n2)s1 was read as NPR2 activator -5, HIF act 1, KLK7 zymogen act 35*, GC-A act 4, KLK7 act conf 75* and EDANS interfere 76*.
CCCCCCCCNS(=O)(=O)CC1NCc2ccccc21 (stereo not given) was read as NPR2 activator -1, KLK7 zymogen act 0 and GC-A act -1.

Compound activity (PubChem BioAssay)
